In PubChem BioAssay AID1159580 (chemical genetic matrix, 2015):
The campaign covered roughly 5,500 compounds. About 2,000 (36%) were called active. About 18% were inconclusive and are not listed. Rule as the data show it: active = normalized growth mostly below about 0.91 (no sharp cut-off); inconclusive = no clear call, values can overlap the other calls; inactive = mostly above about 0.92. The list shows a part of the results.

Assay: chemical genetic growth profiling, strain panel (AID 1159580);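 also: tested at 20 µM; growth read once vehicle control cultures reached saturation at 30 °C; 1 = growth at the plate median or of vehicle wells; lower values mean less growth of the strain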
Conditions: S. cerevisiae deletion strains, growth OD
[1] = locus YHR030C, strain SLT2, stronger effect = lower value
[2] = locus YHR079C, strain IRE1, stronger effect = lower value
[3] = locus YJL095W, strain BCK1, stronger effect = lower value
[4] = locus YJR066W, strain TOR1, stronger effect = lower value
[5] = locus YLR113W, strain HOG1, stronger effect = lower value
[6] = locus YNL183C, strain NPR1, stronger effect = lower value
[7] = locus YOR231W, strain MKK1, stronger effect = lower value
[8] = locus YPL256C, strain CLN2, stronger effect = lower value
[9] = locus YAL040C, strain CLN3, stronger effect = lower value
[10] = locus YCL061C, strain MRC1 (second series), stronger effect = lower value
[11] = locus YDR363W, strain ESC2, stronger effect = lower value
[12] = locus YER002W, strain NOP16, stronger effect = lower value
[13] = locus YGR078C, strain PAC10, stronger effect = lower value
[14] = locus YJR075W, strain HOC1, stronger effect = lower value
[15] = locus YMR263W, strain SAP30, stronger effect = lower value
[16] = locus YMR307W, strain GAS1, stronger effect = lower value
[17] = locus YNL128W, strain TEP1, stronger effect = lower value
[18] = locus YNL175C, strain NOP13, stronger effect = lower value
[19] = locus YNL197C, strain WHI3, stronger effect = lower value
[20] = locus YNL224C, strain SQS1, stronger effect = lower value
[21] = locus YNL322C, strain KRE1, stronger effect = lower value
[22] = locus YOR083W, strain WHI5 (second series), stronger effect = lower value

Measured: normalized growth

Cc1cc2c(s1)Nc1ccccc1N=C2N1CCN(C)CC1
inactive: [1] 0.975 | [2] 0.976 | [3] 1.01 | [4] 0.944 | [5] 1.05 | [6] 0.969 | [7] 1 | [8] 1.03

COCC1=C(C(=O)OC(C)OC(=O)OC(C)C)N2C(=O)[C@@H](NC(=O)/C(=N\OC)c3csc(N)n3)[C@H]2SC1 (stereo partly specified)
inactive: locus YAL021C, strain ccr4, stronger effect = lower value 0.98 | locus YAL026C, strain drs2, stronger effect = lower value 0.967 | locus YAL030W, strain snc1, stronger effect = lower value 0.982 | locus YBL061C, strain skt5, stronger effect = lower value 0.968 | locus YBR009C, strain hhf1, stronger effect = lower value 0.96 | locus YBR023C, strain chs3, stronger effect = lower value 0.982 | locus YBR171W, strain sec66, stronger effect = lower value 0.968 | locus YBR231C, strain swc5, stronger effect = lower value 0.967 | locus YBR279W, strain paf1, stronger effect = lower value 0.98 | locus YCL011C, strain gbp2, stronger effect = lower value 0.973 | locus YCL016C, strain dcc1, stronger effect = lower value 0.982 | locus YCL061C, strain MRC1, stronger effect = lower value 0.981 | locus YCL069W, strain vba3, stronger effect = lower value 0.976 | locus YCR088W, strain abp1, stronger effect = lower value 0.97 | locus YDL005C, strain med2, stronger effect = lower value 0.966 | locus YDL040C, strain nat1, stronger effect = lower value 0.977 | locus YDR001C, strain nth1, stronger effect = lower value 0.97 | locus YDR069C, strain doa4, stronger effect = lower value 0.971 | locus YDR137W, strain rgp1, stronger effect = lower value 0.93 | locus YDR159W, strain sac3, stronger effect = lower value 0.95 | locus YDR195W, strain ref2 0.927 | locus YDR297W, strain sur2, stronger effect = lower value 0.979 | locus YDR334W, strain swr1, stronger effect = lower value 0.976 | locus YDR335W, strain msn5, stronger effect = lower value 0.987 | locus YDR392W, strain spt3, stronger effect = lower value 0.919 | locus YEL003W, strain gim4, stronger effect = lower value 0.984 | locus YEL037C, strain rad23, stronger effect = lower value 0.969 | locus YEL061C, strain CIN8 (second series), stronger effect = lower value 0.971 | locus YER015W, strain faa2, stronger effect = lower value 0.98 | locus YER016W, strain bim1, stronger effect = lower value 0.98 | locus YER111C, strain swi4, stronger effect = lower value 0.972 | locus YER155C, strain BEM2 (second series), stronger effect = lower value 0.972 | locus YFR010W, strain ubp6, stronger effect = lower value 0.964 | locus YGL167C, strain pmr1, stronger effect = lower value 0.967 | locus YGL173C, strain kem1, stronger effect = lower value 0.968 | locus YGL227W, strain vid30, stronger effect = lower value 0.96 | locus YGL240W, strain doc1, stronger effect = lower value 0.981 | locus YGL253W, strain hxk2, stronger effect = lower value 0.986 | locus YHR013C, strain ard1, stronger effect = lower value 0.976 | locus YHR027C, strain rpn1, stronger effect = lower value 0.985 | [1] 0.968 | [2] 0.999 | locus YHR142W, strain chs7, stronger effect = lower value 0.982 | locus YJL092W, strain hpr5, stronger effect = lower value 0.972 | locus YJL095W, strain BCK1 (second series), stronger effect = lower value 0.989 | [3] 0.977 | locus YJL115W, strain asf1, stronger effect = lower value 0.966 | locus YJL129C, strain trk1, stronger effect = lower value 0.974 | locus YJL154C, strain vps35, stronger effect = lower value 0.976 | locus YJL164C, strain tpk1, stronger effect = lower value 0.998 | locus YJL166W, strain qcr8, stronger effect = lower value 0.998 | locus YJL187C, strain SWE1, stronger effect = lower value 0.982 | [4] 0.927 | locus YKL160W, strain elf1, stronger effect = lower value 0.994 | locus YKR026C, strain gcn3, stronger effect = lower value 0.962 | locus YKR091W, strain srl3, stronger effect = lower value 0.981 | locus YLL001W, strain dnm1, stronger effect = lower value 0.976 | locus YLL026W, stronger effect = lower value 0.971 | locus YLL041C, strain sdh2, stronger effect = lower value 0.992 | locus YLR027C, strain aat2, stronger effect = lower value 0.979 | [5] 0.943 | locus YLR221C, strain rsa3, stronger effect = lower value 0.997 | locus YLR258W, strain gsy2, stronger effect = lower value 0.978 | locus YLR262C, strain YPT6 (second series), stronger effect = lower value 0.987 | locus YLR320W, strain mms22, stronger effect = lower value 0.983 | locus YLR342W, strain FKS1, stronger effect = lower value 0.973 | locus YLR357W, strain rsc2, stronger effect = lower value 0.929 | locus YLR370C, strain arc18, stronger effect = lower value 0.956 | locus YLR384C, strain iki3, stronger effect = lower value 0.976 | locus YML120C, strain ndi1, stronger effect = lower value 0.967 | locus YMR058W, strain fet3, stronger effect = lower value 0.981 | locus YMR125W, strain sto1, stronger effect = lower value 0.926 | locus YMR129W, stronger effect = lower value 0.97 | locus YMR205C, strain PFK2, stronger effect = lower value 0.937 | locus YMR231W, strain pep5, stronger effect = lower value 0.967 | locus YNL071W, strain lat1, stronger effect = lower value 0.986 | [6] 0.945 | locus YNL209W, strain ssb2, stronger effect = lower value 0.986 | locus YNL248C, strain rpa49, stronger effect = lower value 0.99 | locus YNL322C, strain KRE1 (second series), stronger effect = lower value 0.982 | locus YNR049C, strain mso1, stronger effect = lower value 0.98 | locus YOR001W, strain rrp6, stronger effect = lower value 0.978 | locus YOR070C, strain gyp1, stronger effect = lower value 0.976 | locus YOR080W, strain dia2, stronger effect = lower value 0.967 | locus YOR083W, strain WHI5, stronger effect = lower value 0.993 | locus YOR106W, strain vam3, stronger effect = lower value 0.983 | [7] 0.973 | locus YOR265W, strain rbl2, stronger effect = lower value 0.982 | locus YOR270C, strain vph1, stronger effect = lower value 0.951 | locus YOR290C, strain snf2, stronger effect = lower value 0.962 | locus YPL051W, strain arl3, stronger effect = lower value 0.994 | locus YPL078C, strain atp4, stronger effect = lower value 0.986 | locus YPL106C, strain sse1, stronger effect = lower value 0.982 | locus YPL240C, strain hsp82, stronger effect = lower value 0.99 | [8] 0.974

CCCN1CCCC2Cc3[nH]ncc3CC21 (stereo unspecified)
inactive: [9] 0.972 | [10] 1 | locus YDR150W, strain NUM1, stronger effect = lower value 0.995 | [11] 1.02 | [12] 0.992 | [13] 0.997 | locus YGR229C, strain SMI1, stronger effect = lower value 0.989 | [14] 1 | [15] 0.997 | [16] 0.992 | [17] 0.989 | locus YNL153C, strain GIM3, stronger effect = lower value 1.1 | [18] 0.994 | [19] 0.992 | [20] 0.98 | [21] 1.02 | [22] 0.986 | locus YPL241C, strain CIN2, stronger effect = lower value 1

CC(C)NP(=O)(NC(C)C)OP(=O)(NC(C)C)NC(C)C
inactive: [9] 0.983 | [10] 1 | [11] 0.998 | [12] 0.995 | [13] 0.991 | [14] 1.01 | [15] 0.991 | [16] 0.995 | [17] 0.99 | [18] 0.991 | [19] 0.995 | [20] 0.991 | [21] 1.01 | [22] 0.991 | locus YPL055C, strain LGE1, stronger effect = lower value 1.01
